An excerpt weighted towards active compounds, which were near 3% of everything screened.
Peg3 prom inh: inhibitors of Peg3 promoter; HeLa PEG-Prom luciferase reporter, luminescence, overnight; inhibition, % at 20 µM; AID 588405; hit rate 1.7% among 360,000;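 active means inhibition of at least 50% at 20 µM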
HIF-2a inh: HIF-2a inhibition. 786-0 RCC cells HIF-2a reporter, luciferase luminescence, overnight. inhibition, % at 18.8 µM. hit rate 0.72% among 360,000. AID 624352;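 active means inhibition of the luminescence signal of 40% or more relative to plate controls, in a single-dose primary screen at 18.75 µM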
MITF TRPM1 inh: reduces MITF-dependent TRPM1 promoter luciferase signal | SK-MEL-5 TRPM1 promoter luciferase, 24 h | hit rate 0.83% among 330,000 | inhibition, % at 12.5 µM;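 active means mean inhibition across replicates of 60% or more, whatever share of single replicates reaches that level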
KKLEB tox: reduces viability of KKLEB cystic fibrosis airway cells. KKLEB CF airway cells viability, ATPlite luminescence, overnight; active compounds read low; cells stimulated with P. aeruginosa culture filtrate. activity change (cytotoxicity), % at 5 µM. hit rate 0.36% among 360,000;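 active means corrected activity change at or below -50% at 5 µM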
CF NFkB inh: cystic fibrosis NF-kB activation inhibition; hit rate 0.86% among 360,000; AID 588850; KKLEB NF-kB-GFP reporter, PAF-induced, GFP fluorescence overnight; inhibition, % at 5 µM;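 active means at least 50% inhibition at 5 µM, scaled per plate between neutral and stimulator controls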;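 further: PAF is a Pseudomonas aeruginosa culture filtrate used as stimulus; plate controls were PAF-stimulated DMSO wells for no effect and unstimulated DMSO wells for full effect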
ABHD5-PLIN5 inh: inhibitors of human ABHD5-perilipin-5 interaction. Q00G26+Q8WTS1. Split G. princeps luciferase complementation, luminescence, 4 h. inhibition, % at 4 µM. hit rate 0.78% among 360,000. AID 602281;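 active means inhibition above the mean inhibition across every tested compound plus 3 SD, cut at about 22% in these data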;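 further: 0% = DMSO only wells and the 100% control is not disclosed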
* = called active by the depositor; nt = not tested or not shown.

SMILES	Peg3 prom inh	HIF-2a inh	MITF TRPM1 inh	KKLEB tox	CF NFkB inh	ABHD5-PLIN5 inh
COc1ccc(N2CCN(Cc3cc(=O)oc4cc(-c5ccccc5)c(O)cc34)CC2)cc1	69.6*	7.7	50.2	-10.4	-2.2	-1.1
Oc1ccc(N=C/C=C/c2cccc(Br)c2)cc1-c1nc2ccccc2s1	67.3*	-128.6	8.9	-1.1	-20.1	19.1
CN(Cc1cn(Cc2cccc(Cl)c2)nn1)C1CN(Cc2cn(Cc3cccc(Cl)c3)nn2)S(=O)(=O)C1 (stereo unspecified)	nt	4.0	nt	nt	nt	-3.8
CCOP(=O)(OCC)c1nc(-c2ccc(Cl)cc2Cl)oc1N1CCOCC1	5.9	9.3	3.7	-16.5	6.1	0.4
O=C(/C=C/NNC(=O)c1ccccc1)c1ccc([N+](=O)[O-])cc1	47.0	-11.3	64.0*	-2.8	-19.7	-0.5
COc1cccc2sc(N(CCCN(C)C)C(=O)c3ccc(S(=O)(=O)N4CCc5ccccc5C4)cc3)nc12	85.3*	13.3	46.5	-15.9	26.5	21.5
COc1cc(C2C(C#N)=C(C)NC3=C2C(=O)c2ccccc23)cc(OC)c1OC (stereo unspecified)	23.4	-4.1	76.6*	-21.7	28.3	-22.1
Cc1c(C(=O)Nc2ccc(F)c(F)c2)oc2ccc(S(=O)(=O)N3CCCCC3)cc12	64.5*	21.9	31.5	-3.2	-13.1	0.3
Cc1c(CCOC(=O)CC23CC4CC(CC(C)(C4)C2)C3)sc[n+]1CC(=O)c1ccccc1	84.5*	-12.2	84.4*	-7.2	23.2	14.2
Cc1ccc(NC(=O)COC(=O)COc2cccc3c2OC(C)(C)C3)cc1S(=O)(=O)N1CCOCC1	-5.8	18.6	-1.5	-3.0	7.7	7.5
COc1ccc(-c2cc3c(=O)n(CC(=O)NCCCN4CCC(Cc5ccccc5)CC4)ncn3n2)cc1	96.0*	-5.8	70.8*	-61.9*	23.6	7.5
COc1cc(OC)c2c(-c3cccc(-c4ccc(CO)cc4)c3)cc(=O)oc2c1	16.1	19.5	77.2*	-15.1	57.1*	6.2
CN(C)c1ccc(-c2cc(O)c3ncccc3c2)cc1	-145.9	-213.0	-20.8	-2.4	-18.0	-2.3
COC(=O)N1C(=O)[C@](c2ccc(Cl)cc2)(C(C)C)N1C(=O)OC	30.7	23.4	19.0	-14.1	66.2*	-0.7
COc1ccccc1CCC(=O)Nc1ccc2c(c1)c(=O)n(C)n2Cc1cccc(C(F)(F)F)c1	13.4	4.6	nt	4.0	-15.4	1.9
O=C(CC1C(=O)NCCN1Cc1ccccn1)NCCc1ccccc1F (stereo unspecified)	-32.8	-45.9	-3.5	14.0	-14.0	-1.6
O=C(NCc1ccc(F)cc1)C(c1ccc(Cl)cc1)N(C(=O)c1csnn1)C1CC1 (stereo unspecified)	17.3	3.2	-4.1	5.1	-6.2	7.7
Oc1ccccc1-c1nnc(SCCN2CCOCC2)n1Cc1ccccc1	53.4*	-20.1	22.2	0.2	5.5	1.0
COc1cc(C2c3cc4c(cc3C(OC3OC5COC(c6cccs6)OC5C(O)C3O)C3COC(=O)C23)OCO4)cc(OC)c1O (stereo unspecified)	21.4	6.9	75.7*	10.3	33.0	7.1
CCN(CC)CC(O)Cn1c(C)c(-c2ccccc2)c2cc([N+](=O)[O-])ccc21 (stereo unspecified)	75.1*	-7.6	-16.1	-14.0	-1.8	7.1
CN1CCN(c2c([N+](=O)[O-])cnc3ccccc23)CC1	-6.5	7.1	-3.3	4.3	-4.6	-3.1
c1ccc(CN2CCC(Nc3nc(-c4ccccc4)nc4ccccc34)CC2)cc1	75.0*	5.0	4.8	-6.8	-5.4	10.6
CC(c1nccs1)N(C)C(=O)CCc1nnc(-c2ccc(-c3ccccc3)cc2)o1 (stereo unspecified)	-72.3	10.4	-0.3	-7.6	-5.4	6.3
CCCN(C(=O)CSc1ccccc1C(=O)O)C1CCS(=O)(=O)C1 (stereo unspecified)	-1.5	5.1	-1.3	-1.7	1.6	-3.1
COc1ccccc1N1CCN(C(=O)CN(C)S(=O)(=O)c2ccc3c(c2)c(=O)n(C)c(=O)n3C)CC1	-11.0	0.5	0.9	0.6	7.9	-1.0
SMILES	Peg3 prom inh	HIF-2a inh	MITF TRPM1 inh	KKLEB tox	CF NFkB inh	ABHD5-PLIN5 inh
Fc1ccccc1-c1ccc(/C=N/Nc2nc3ccccc3[nH]2)o1	-226.3	-184.0	-3.8	-55.2*	-7.8	-4.6
COc1ccccc1/C=C/C(=O)c1ccc(NC(C)=O)cc1	-46.0	-70.8	-0.8	7.2	8.1	11.3
O=C1c2cccc(OCC(=O)N3CCCc4ccccc43)c2CCN1Cc1ccc(Br)cc1	58.2*	-15.0	3.0	-14.2	4.8	7.4
Oc1ccc(C2C[C@H]3CC[C@@H]2C3)cc1O (stereo partly specified)	-41.4	54.9*	-16.8	-12.0	18.1	5.6
Cc1ccc(NCC(=O)N/N=C\c2ccc([N+](=O)[O-])o2)cc1	1.9	-9.2	67.6*	4.2	-19.2	3.0
c1ccc(SSc2ccccn2)nc1	15.8	23.9	0.0	-15.4	-7.1	34.7*
O=C(Cc1ccc(S(=O)(=O)N2CCOCC2)s1)Nc1ccccc1Br	10.1	4.6	-1.8	-4.9	6.7	-5.0
COCc1nc2ccccc2n1Cc1ccccc1	-16.1	-73.6	-15.9	-1.7	9.2	-4.3
CN1CCC(=C2c3ccccc3CCc3sccc32)CC1	-9.4	8.0	-6.2	5.6	6.4	17.3
Cc1c(N2C(=O)/C(=C\c3ccccc3O)SC2=S)c(=O)n(-c2ccccc2)n1C	16.9	4.7	21.6	14.4	-14.7	-20.4
CN1CCc2c(sc(NC(=O)c3ccc4ccccc4c3)c2C(N)=O)C1	-23.1	-167.3	-111.3	-10.3	-35.6	13.4
O=S1(=O)CCN(c2ccccc2CC(c2c[nH]c3ccccc23)c2c[nH]c3ccccc23)CC1	57.4*	-12.4	10.8	15.2	7.4	5.0
O=C(NC1(Cc2ccccc2)CCN(Cc2ccc(-c3ccccc3)cc2)C1=O)c1ccccc1 (stereo unspecified)	85.2*	-1.3	-1.3	-16.9	8.7	-5.1
c1ccc(CSc2nnc(-c3ccco3)n2Cc2ccco2)cc1	-106.1	-110.8	-57.3	2.3	-7.3	3.6
CCNC(=O)NC(=O)CSc1ccc(S(=O)(=O)N(C)C2CCCCC2)cn1	1.1	5.7	1.2	0.6	13.5	-4.5
CCCCCCCNC(=O)C1(CC2CC(c3ccc(Cl)cc3)=NO2)CCN(C(=O)Cc2ccc(F)cc2)CC1 (stereo unspecified)	19.1	13.7	-3.7	-23.0	14.8	6.1
Cc1cccc(NCc2nc3ccccc3n2Cc2ccccc2)c1	-69.7	-118.8	-12.1	2.1	0.6	1.3
COc1ccccc1C(=O)CSc1nccn1C	-49.9	-83.2	-32.9	-0.2	-18.1	-4.3
CCn1c(SCC(=O)c2cc(OC)ccc2OC)nnc1-c1ccncc1	70.3*	-0.3	4.0	-5.4	5.2	5.2
Oc1ccccc1N1CCN(c2ncnc3scc(-c4ccccc4)c23)CC1	59.2*	23.8	2.1	1.3	36.3	3.5
CC1(C(=O)Nc2ccc(F)cc2F)CCN1C(=O)Cc1ccccc1 (stereo unspecified)	-8.0	7.9	nt	-5.1	5.3	0.4
COc1ccc(CC(=O)Oc2ccc(C(C)C)cc2)cc1S(=O)(=O)N1CCOCC1	-2.3	3.1	-1.3	34.5	-30.3	13.4
O=C(NCCN1CCCC1)c1ccccc1Cl	9.1	12.3	-1.8	-6.5	-5.4	1.8

Screens deposited in PubChem BioAssay by several laboratories.
